Structures can show the parent of a compound that is named as a salt. ± gives the standard deviation of the averaged measurements.
Assays:
[1] = test system: Saccharomyces cerevisiae BY4741 SeMeCo community; test: mean cell size (pixel area) (pixels); higher = larger cells; conditions: 10 µM; 24 h; SM minimal medium
Procedure, shortened: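 Mean cell pixel area per well was measured in a four-plasmid fluorescent community of Saccharomyces cerevisiae BY4741, where every plasmid complements one auxotrophy and carries a fluorescent marker. Cells from an overnight preculture at OD600 = 1.0 were diluted to OD600 = 0.3 and dispensed at 70 µl into 384-well plates acoustically predosed with drug to a final 10 µM in SM medium. Incubation lasted 24 h, followed by paraformaldehyde fixation, automated confocal imaging and analysis in Harmony. Reported figures are averaged over 3 replicates. Same SeMeCo high-content imaging drug screen: Selleck FDA-approved drugs at 10 µM, 24 h in SM medium, 384-well plates, 3 replicates.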

[2] = test system: Saccharomyces cerevisiae BY4741 SeMeCo community; test: z-score of subpopulation abundance vs DMSO median, subpopulation auxotrophic for M; higher = larger share of this subpopulation than in DMSO controls; conditions: 10 µM; 24 h; SM minimal medium; subpopulation (auxotrophy): M
Procedure, shortened: (§1)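 Cells of a Saccharomyces cerevisiae BY4741 community, carrying four plasmids that each restored one auxotrophy and encoded a distinct fluorescent protein, were pre-grown overnight to OD600 1.0 and diluted to 0.3. A 70 µl volume was added to 384-well plates acoustically predosed with library drugs (10 µM final) and grown 24 h in minimal SM medium. After paraformaldehyde fixation, automated confocal microscopy was used, with single-auxotroph fluorescent strains for thresholds and autofluorescence correction. The abundance of each subpopulation was scored as a z-score against the vehicle-well median.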

[3] = test system: Saccharomyces cerevisiae BY4741 SeMeCo community; test: z-score of subpopulation abundance vs DMSO median, subpopulation auxotrophic for L; higher = larger share of this subpopulation than in DMSO controls; conditions: 10 µM; 24 h; SM minimal medium; subpopulation (auxotrophy): L
Procedure, shortened: as §1

[4] = test system: Saccharomyces cerevisiae BY4741 SeMeCo community; test: z-score of subpopulation abundance vs DMSO median, subpopulation auxotrophic for U; higher = larger share of this subpopulation than in DMSO controls; conditions: 10 µM; 24 h; SM minimal medium; subpopulation (auxotrophy): U
Procedure, shortened: as §1

[5] = test system: Saccharomyces cerevisiae BY4741 SeMeCo community; test: z-score of subpopulation abundance vs DMSO median, subpopulation auxotrophic for H; higher = larger share of this subpopulation than in DMSO controls; conditions: 10 µM; 24 h; SM minimal medium; subpopulation (auxotrophy): H
Procedure, shortened: as §1

[6] = test system: Saccharomyces cerevisiae BY4741 SeMeCo community; test: z-score of subpopulation abundance vs DMSO median, subpopulation auxotrophic for LM; higher = larger share of this subpopulation than in DMSO controls; conditions: 10 µM; 24 h; SM minimal medium; subpopulation (auxotrophy): LM
Procedure, shortened: as §1

[7] = test system: Saccharomyces cerevisiae BY4741 SeMeCo community; test: z-score of subpopulation abundance vs DMSO median, subpopulation auxotrophic for HM; higher = larger share of this subpopulation than in DMSO controls; conditions: 10 µM; 24 h; SM minimal medium; subpopulation (auxotrophy): HM
Procedure, shortened: as §1

[8] = test system: Saccharomyces cerevisiae BY4741 SeMeCo community; test: z-score of subpopulation abundance vs DMSO median, subpopulation auxotrophic for HU; higher = larger share of this subpopulation than in DMSO controls; conditions: 10 µM; 24 h; SM minimal medium; subpopulation (auxotrophy): HU
Procedure, shortened: as §1

[9] = test system: Saccharomyces cerevisiae BY4741 SeMeCo community; test: z-score of subpopulation abundance vs DMSO median, subpopulation auxotrophic for UM; higher = larger share of this subpopulation than in DMSO controls; conditions: 10 µM; 24 h; SM minimal medium; subpopulation (auxotrophy): UM
Procedure, shortened: as §1

[10] = test system: Saccharomyces cerevisiae BY4741 SeMeCo community; test: z-score of subpopulation abundance vs DMSO median, subpopulation auxotrophic for HL; higher = larger share of this subpopulation than in DMSO controls; conditions: 10 µM; 24 h; SM minimal medium; subpopulation (auxotrophy): HL
Procedure, shortened: as §1

[11] = test system: Saccharomyces cerevisiae BY4741 SeMeCo community; test: z-score of subpopulation abundance vs DMSO median, subpopulation auxotrophic for HLU; higher = larger share of this subpopulation than in DMSO controls; conditions: 10 µM; 24 h; SM minimal medium; subpopulation (auxotrophy): HLU
Procedure, shortened: as §1

[12] = test system: Saccharomyces cerevisiae BY4741 SeMeCo community; test: z-score of subpopulation abundance vs DMSO median, subpopulation auxotrophic for HLM; higher = larger share of this subpopulation than in DMSO controls; conditions: 10 µM; 24 h; SM minimal medium; subpopulation (auxotrophy): HLM
Procedure, shortened: as §1

[13] = test system: Saccharomyces cerevisiae BY4741 SeMeCo community; test: z-score of subpopulation abundance vs DMSO median, subpopulation auxotrophic for HUM; higher = larger share of this subpopulation than in DMSO controls; conditions: 10 µM; 24 h; SM minimal medium; subpopulation (auxotrophy): HUM
Procedure, shortened: as §1

[14] = test system: Saccharomyces cerevisiae BY4741 SeMeCo community; test: z-score of subpopulation abundance vs DMSO median, subpopulation auxotrophic for LUM; higher = larger share of this subpopulation than in DMSO controls; conditions: 10 µM; 24 h; SM minimal medium; subpopulation (auxotrophy): LUM
Procedure, shortened: as §1

[15] = test system: Saccharomyces cerevisiae BY4741 SeMeCo community; test: z-score of subpopulation abundance vs DMSO median, subpopulation auxotrophic for HLUM; higher = larger share of this subpopulation than in DMSO controls; conditions: 10 µM; 24 h; SM minimal medium; subpopulation (auxotrophy): HLUM
Procedure, shortened: as §1

[16] = test system: Saccharomyces cerevisiae BY4741 SeMeCo community; test: z-score of prototroph abundance vs DMSO median; higher = larger share of this subpopulation than in DMSO controls; conditions: 10 µM; 24 h; SM minimal medium; subpopulation (auxotrophy): Prototroph
Procedure, shortened: as §1

[17] = test system: Saccharomyces cerevisiae BY4741 SeMeCo community; test: z-score of subpopulation abundance vs DMSO median, subpopulation auxotrophic for LU; higher = larger share of this subpopulation than in DMSO controls; conditions: 10 µM; 24 h; SM minimal medium; subpopulation (auxotrophy): LU
Procedure, shortened: as §1

Row | Structure (SMILES) | mean cell size [1] | z-score of subpopulation abundance [2] | z-score of subpopulation abundance [3] | z-score of subpopulation abundance [4] | z-score of subpopulation abundance [5] | z-score of subpopulation abundance [6] | z-score of subpopulation abundance [7] | z-score of subpopulation abundance [8] | z-score of subpopulation abundance [9] | z-score of subpopulation abundance [10] | z-score of subpopulation abundance [11] | z-score of subpopulation abundance [12] | z-score of subpopulation abundance [13] | z-score of subpopulation abundance [14] | z-score of subpopulation abundance [15] | z-score of prototroph abundance [16] | z-score of subpopulation abundance [17]
1 | Cc1c(OCC(F)(F)F)ccnc1C[S@@+]([O-])c1nc2ccccc2[nH]1 [Dexlansoprazole] | 12.3 ± 0.13 | -0.04 | 0.56 | -0.65 | 1.18 | 1.28 | 0 | -0.32 | -0.91 | 0.7 | 0.19 | -0.96 | -0.66 | 0.16 | -0.54 | – | –
2 | CCCCc1oc2ccc(NS(C)(=O)=O)cc2c1C(=O)c1ccc(OCCCN(CCCC)CCCC)cc1 [Dronedarone HCl] | 12.24 ± 0.057 | -0.05 | 0.34 | -0.45 | 1.17 | 0.28 | 1.04 | 0.78 | -0.63 | – | 2.17 | 1.9 | -0.2 | 0.59 | 0 | -0.15 | –
3 | CCCOc1ccc2c(c1)CC[C@@H]1[C@@H]2CC[C@]2(C)[C@@H](OC)CC[C@@H]12 [Promestriene] | 12.5 ± 0.26 | 1.08 | 0.77 | 0.31 | 0.19 | 0.33 | 0.25 | 0.21 | 1.71 | 0.84 | 0.6 | 0.48 | 1.7 | 1.34 | 0.24 | – | –
4 | CN1[C@@H](CC(=O)c2ccccc2)CCC[C@H]1C[C@H](O)c1ccccc1 [Lobeline hydrochloride] | 12.5 ± 0.23 | 1.16 | – | 0.36 | -0.65 | -0.29 | 0.17 | -0.75 | 0.92 | -0.13 | -0.94 | – | 0.22 | -0.75 | 0.01 | 0.02 | -0.23
5 | COc1cc(O)c(C(=O)Nc2nc(C(=O)NCCN(C(C)C)C(C)C)cs2)cc1OC [Acotiamide] | 12.14 ± 0.12 | 0.17 | 1.18 | -0.39 | – | 1.66 | 0.64 | -0.06 | 0.28 | 1.99 | 1.61 | 0.73 | 0.93 | 1.3 | 1.15 | -0.88 | –
6 | CCCCOc1ccc(C(=O)CCN2CCCCC2)cc1 [Dyclonine HCl] | 12.2 ± 0.23 | 0.29 | 0.13 | -0.57 | -0.1 | 0.14 | -0.09 | 0.17 | -0.42 | -0.74 | -0.26 | -0.52 | 0.17 | -0.27 | -0.65 | 0.35 | –
7 | Cc1c(-c2ccc(O)cc2)n(Cc2ccc(OCCN3CCCCCC3)cc2)c2ccc(O)cc12 [Bazedoxifene HCl] | 12.54 ± 0.11 | 0.94 | – | -0.23 | 1.47 | 0.49 | 1.47 | -0.01 | -0.08 | 1.1 | -0.15 | – | -0.15 | 0.03 | -0.25 | -0.43 | 0.03
8 | OCCOc1ccc(/C(=C(/CCCl)c2ccccc2)c2ccccc2)cc1 [Ospemifene] | 12.7 ± 0.24 | 0.43 | -0.6 | -0.86 | 0.74 | -0.34 | 1.37 | -0.18 | -0.91 | 0.7 | 0.94 | -0.21 | -0.62 | -0.52 | -0.5 | 0.59 | –
9 | Cc1c(Nc2ncccc2C(=O)O)cccc1C(F)(F)F [Flunixin Meglumin] | 12.6 ± 0.17 | -0.95 | -1.33 | 0.63 | -0.33 | -1.23 | -0.07 | -0.19 | 0.51 | -0.74 | -1 | – | 0.12 | -0.14 | 0 | 0.11 | –
10 | CN1CC(=O)N2[C@H](c3ccc4c(c3)OCO4)c3[nH]c4ccccc4c3C[C@@H]2C1=O [Tadalafil] | 12.3 ± 0.19 | 0.2 | 1.85 | – | 0.35 | 3.43 | 0.83 | -0.74 | -0.26 | 1.24 | 0.4 | – | 0.54 | 1.95 | 1.5 | -0.42 | –
11 | CC(=O)C1C(=O)C=C(C)OC1=O (stereo unspecified) [Sodium dehydroacetate] | – | 0.37 | 1.59 | 1.63 | -1.35 | 0.56 | 0.2 | 0.24 | 0.54 | 0.4 | 1.27 | 0.13 | -0.21 | – | 1.61 | -1.07 | –
12 | CNCC[C@@H](Oc1ccccc1C)c1ccccc1 [Atomoxetine HCl] | 12.4 ± 0.22 | 0.21 | 0.96 | 0.03 | -0.84 | – | -0.84 | – | -0.26 | -0.43 | 0.11 | -0.77 | -1.01 | 0.05 | 1.1 | 0.61 | –
13 | CC[C@H](Nc1ncnc2[nH]cnc12)c1nc2cccc(F)c2c(=O)n1-c1ccccc1 [Idelalisib (CAL-101, GS-1101)] | 12.58 ± 0.07 | -0.54 | -0.49 | 1.09 | 0.31 | – | -0.64 | 0.68 | 0.34 | -1.05 | -0.35 | 0.08 | -0.4 | 0.11 | -0.62 | -0.14 | –
14 | O=C1CN(/N=C/c2ccc(-c3ccc([N+](=O)[O-])cc3)o2)C(=O)N1 [Dantrolene sodium hemiheptahydrate] | 12.7 ± 0.17 | 3.93 | 1.44 | – | 2.07 | – | 1.38 | -2.96 | – | – | -1.02 | 2.77 | -1.65 | -1.33 | 0.57 | 1 | –

— the supplement of paper PMC8975748
